Test results: PubChem BioAssay (NCI)
About 83,000 compounds went through this panel and 20% of them were active in at least one assay; those are over-represented in the sample as a whole.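 Results are percent growth after 48 hours of single-concentration exposure. 100 means growth as in untreated cells, lower positive values show inhibition; negative values down to -100 show cell death.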 A number with no mark means an inactive call. The source made the active and inactive calls. How the source made its calls: active means growth percent below 10; inactive means the rest.

test system: MDA-MB-468 breast; assay: NCI-60 one-dose screen, 48 h (100 = growth as untreated, 0 = no growth, -100 = all killed); conditions: 10 µM unless noted

| Structure (SMILES) | growth |
| --- | --- |
| N=C(N)c1ccc(-c2ccc(-c3ccc(Cl)cc3)s2)nc1 | -56.4% (active) |
| COc1cc(C[C@H]2COc3cc(O)cc(O)c3C2=O)ccc1O | 26.2% |
| COc1cc2c3c(n(CCCNCC4CC4)c(=O)c2cc1OC)-c1cc2c(cc1C3=O)OCO2 | 41.4% |
| C#C[C@@]1(O)[C@@H](CO)O[C@@H](n2ccc3c(N)ncnc32)[C@@H]1O | -45.3% (active) |
| COC(=O)[C@H](Cc1cn(C)cn1)NC(=O)[C@H](CC(C)C)NC(=O)Nc1cc(C(F)(F)F)cc(C(F)(F)F)c1 | -72.1% [100 µM] (active) |
| O=[N+]([O-])c1ccc(Oc2cccnc2)c([N+](=O)[O-])c1 | 21.6% |
| Fc1ccc(COc2ccc(Nc3ncnc4sc5c(c34)CCCC5)cc2)cc1 | 93.9% |
| Fc1cccc(-c2nc(-c3c[nH]c4ncccc34)cs2)c1 | 29.4% [100 µM] |
| Cc1ccc(C)c2c1SC1=NNC(Oc3ccc(Cl)cc3)=C(C#N)C(=N)N12 | 118% |
| C=C(C)[C@@H]1CC[C@]2(C(=O)Nc3ccccn3)CC[C@]3(C)[C@H](CC[C@@H]4[C@@]5(C)CCCNC(C)(C)[C@@H]5CC[C@]43C)[C@@H]12 | -13.8% (active) |
| Cc1cccc(NC(=O)Nc2ccc(-c3ccc4c(c3)NC(=O)/C4=C\c3ccc[nH]3)cc2)c1 | -0.651% (active) |
| C=C(C)[C@@H]1CC[C@]2(C(=O)OC)CC[C@]3(C)[C@H](CC[C@@H]4[C@@](C)(CC/C(N)=N/O)[C@H](C(=C)C)CC[C@]43C)[C@@H]12 | 99.5% |
| CCOCc1nc2ccccc2c(=O)[nH]1 | 98.7% |
| CCOC(=O)c1cc(C(=O)c2cc(OC)c(OC)c(OC)c2)n2c1ccc1c3cccnc3ccc12 | 61.5% |
| CC1(C)N=C(N)N=C(N)N1c1cccc(CCCCOc2ccccc2)c1 | 10.1% |
| CCN1C(=O)N(c2ccccc2)C2NN=c3s/c(=C4\C(=O)N(C(C)C)c5ccccc54)c(=O)n3C21 (stereo not given) | 21.4% |
| C=CCn1c(SCC(=O)Nc2ccc(C(=O)/C=C/c3ccc(Cl)cc3)cc2)nnc1-c1cc(-c2ccc(S(N)(=O)=O)cc2)nc2ccccc12 | 90.2% |
| Nc1cc2c(cc1C(=O)c1cccc(F)c1)OCCO2 | 93.8% |
| COc1cc2c3c(n(CCCN4CCC[C@H]4C(N)=O)c(=O)c2cc1OC)-c1cc2c(cc1C3=O)OCO2 | 11.8% |
| COc1cc(/C=C2\C(=O)N(CCCCn3c4ccccc4c(=O)c4ccccc43)c3ccccc32)cc(OC)c1O | 46.2% |

| Structure (SMILES) | growth |
| --- | --- |
| Cc1cc(C)c2c(c1)N(C)c1ncnc(-n3c(C)nc4cc(C)ccc43)c1CC2C (stereo not given) | 3.92% (active) |
| CCOc1ccc(/C=N\N2CCCCCC2)cc1OCC | 111% |
| Cc1cc(N2CCOCC2)nc(N[C@@H]2CCC[C@H](Nc3ccnc4cc(Cl)ccc34)C2)n1 | -6.14% (active) |
| COc1cc2c3c(c4c5ccccc5[nH]c4c2c(OC)c1OC)C(=O)N(CCN1CCCCC1)C3=O | 63.7% |
| C=C1C(=O)O[C@H]2[C@H]1CC/C(COC(=O)NCc1c[nH]c3ccccc13)=C\CC[C@@]1(C)O[C@@H]21 | 48% |
| O=c1oc2ccccc2cc1-c1cc(-c2ccc(-c3cc(-c4cc5ccccc5oc4=O)nc(-c4cc5ccccc5oc4=O)c3)cc2)cc(-c2cc3ccccc3oc2=O)n1 | 84.3% |
| CS(=O)(=O)c1c(Nc2ccccc2)n[nH]c1N | 110% |
| NC(=S)N/N=C1\CCCC(C(F)(F)F)C1 (stereo not given) | 31.3% |
| Oc1cccc2c1NCCC2 | -8.83% (active) |
| O=C(/C=C\c1ccc(OCCCCCC[P+](c2ccccc2)(c2ccccc2)c2ccccc2)cc1)c1ccc2c(c1)OCCO2 | -38.6% (active) |
| COc1cc(/C=C/C(=O)/C=C(/C=C/c2ccc(OC(C)=O)c(OC)c2)OB(F)F)ccc1OC(C)=O | 48.8% |
| CCOC(=O)C(NC(=O)C(Cl)Cl)C(O)c1ccccc1 (stereo not given) | 102% |
| O=C(Cc1nc2cc(Cl)c(Cl)cc2nc1CC(=O)c1ccccc1)c1ccccc1 | -55% (active) |
| COc1c(N2CC3CCCNC3C2)c(F)cc2c(=O)c(C(=O)N/N=C/c3c[nH]c4ccccc34)cn(C3CC3)c12 (stereo not given) | 100% |
| N=C(N)N=Nc1ccc(O)cc1 | 88% [100 µM] |
| CC(=O)OCC1CCC(COC(C)=O)CC1 (stereo not given) | 110% |
| CN(C)c1ccc(-c2nc(-c3ccccc3)c(-c3ccccc3)[nH]2)cc1 | 114% |
| CC(C)C[C@H](NC(=O)[C@H](Cc1ccccc1)n1ccc(N2CCCCC2)cc1=O)B(O)O | -24.1% (active) |
| CN1CCC2(CC1)NC(=O)c1c(c3ccc(Cl)c(Cl)c3n1C)C2C#N (stereo not given) | 9.36% (active) |
| O=c1c2c(=NCCCN3CCCC3)cc3c(=O)n(CCCN4CCCC4)c(=O)c4c(NCCCN5CCCC5)cc(c(O)n1CCCN1CCCC1)c2c4-3 | -62.2% (active) |
